Screening data as filed in PubChem.
Hits are enriched below; roughly 2.4% of the tested compounds scored in any of these assays.
ATXN2 expr inh – Primary qHTS for Inhibitors of ATXN expression; HEK-293 ATXN2-luciferase reporter, luminescence, 24 h; Potency, µM (doses to about 57 µM), without a hit: at the top dose activity change, negative = inhibition, most hits filed as inhibitors; actives 0.72% (n = 360,000); AID 1745845, 2022; note: % is set by controls: 0 for no effect and ±100 for the full control effect; nearly all actives have a fitted effect of over 55% in size
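qHTS (up to 57 uM final) was run with 24 h compound exposure of reporter cells at 37 °C. Each well was multiplexed: SteadyGlo luminescence measured ATXN2-luciferase expression after a fluorogenic Gly-Phe-AFC viability readout (25 uM final).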
TGFb SMAD3 inh – qHTS for Inhibitors of TGF-b | HepG2 CAGA-GFP TGF-b/SMAD3 reporter, GFP fluorescence, 18 h; TGF-beta stimulated, 500 pg/mL final | Potency, µM (series often up to 46.1 µM), without a hit: at the highest dose activity, negative = inhibition, hits mostly inhibitors | actives 1.2% (n = 410,000) | AID 588855, 2011; note: % is set by controls: 0 for no effect and ±100 for the full control effect; nearly all actives have a fitted effect of over 65% in size
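Per well, imaged GFP fluorescence of HEPG2 CAGA-GFP cells gives the signal; cells get compound, then TGF-beta (500 pg/mL final), 18 h at 37 degrees C; %Activity versus -TGF-beta and +DMSO controls.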
ATXN viability – Viability Counterscreen for Primary qHTS for Inhibitors of ATXN expression; S2 cells (HEK-293 line with an ATXN2-luciferase reporter) viability, CellTiter-Fluor protease fluorescence, 24 h; actives 0.49% (n = 400,000); Potency, µM (highest dose often 56.7 µM), usual class: cytotoxic; note: nearly all actives have a fitted effect of over 40% in size
HepG2 tox – qHTS for Inhibitors of TGF-b: Cytotox Counterscreen. HepG2 CAGA-GFP viability, ATP luminescence, 18 h. Potency, µM (titrated, usually from 46.1 µM), inactives show top-dose activity change, negative = cytotoxicity, hits mostly cytotoxic. actives 0.76% (n = 410,000). AID 588856, 2011
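CellTiter-Glo luminescence gave cytotoxicity after 18 hours at 37 degrees C. The cells were HepG2 CAGA-GFP in 1% FBS DMEM, stimulated with 500 pg/mL TGF-beta after compound addition. %Activity was normalised to no-cell wells (complete cell-killing) and DMSO (no toxicity), and curves were fitted and classified.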
Apoferritin bind – qHTS Assay for Identification of Novel General Anesthetics; Ferritin light chain (Equus caballus), P02791; apoferritin/1-aminoanthracene competitive binding, fluorescence; Potency, µM (series often up to 77.5 µM), for inactives: at the top dose activity change, negative = displacement, usual class: inhibitors; actives 0.074% (n = 350,000); AID 485281, 2010; note: % is set by controls: 0 for no effect and ±100 for the full control effect; nearly all actives have a fitted effect of over 20% in size
Target sequence (P02791 2-175 limits assumed): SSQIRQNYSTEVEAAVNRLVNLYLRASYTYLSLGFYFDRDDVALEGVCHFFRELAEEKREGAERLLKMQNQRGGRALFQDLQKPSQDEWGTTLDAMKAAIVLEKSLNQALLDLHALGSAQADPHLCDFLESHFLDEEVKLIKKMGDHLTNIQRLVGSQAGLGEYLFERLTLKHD
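Concentration-response curves derived by four-parameter Hill fitting of normalized fluorescence, where compounds displaced 1-AMA from 10 uM horse apoferritin following a brief 10 min room-temperature incubation; propofol titration acted as positive control.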
Active calls of the source: *; i = inactive; ? = inconclusive; . = no result given; [ ] = another dose, or the depositor's remark. Calls come from the whole dose curve; as a rule, active = well fitted curve in the direction sought with a large enough effect; inconclusive = small, poorly fitted or top-dose-only effect, or another doubt; inactive = no such curve, though single readings can be large; an effect the other way counts as inactive or inconclusive. Potency is the fitted concentration of half-maximal effect.

SMILES | ATXN2 expr inh | TGFb SMAD3 inh | ATXN viability | HepG2 tox | Apoferritin bind
Cn1nnnc1Sc1ncnc2scc(-c3ccc(C#N)cc3)c12 | 10µM* | ? | 10µM* | -123% | .
CN(C)C(=O)c1cccc(-c2cnc3c(NC=O)cc(-c4ccccc4N(C)C)cn23)c1 | ? | -21% | i | -35% | .
O=C1NC[C@@H](CCCCN2C[C@H](Cc3ccccc3)N(CC3CCCCC3)C(=O)C2=O)N(CC2CCCCC2)C1=O | -8% | . | 14µM* | . | .
Cc1ccc(CSc2nnc(-c3ccccn3)n2Cc2cccs2)cc1 | ? | ? | ? | -4% | .
O=C(Nc1cccc(C(=O)OCc2cc(=O)n3c4c(sc3n2)CCCC4)c1)c1cccc(Cl)c1 | . | 11% | . | 7% | 60%
CC1=C(C(=O)Nc2ccccc2)C(c2ccc(C)cc2)N=C(Nc2nc3ccccc3o2)N1 (stereo not drawn) | ? | ? | ? | 11µM* | -8%
Cc1cc(/C=C2\Sc3ccccc3N2C)cc(C)[n+]1CC1CCCO1 (stereo not drawn) | 1.2µM* | 31% | . | -17% | ?
CCCn1c(-c2ccc(F)cc2)nc2c(NCCCN3CCCCC3C)nc(C)nc21 (stereo not drawn) | . | . | . | . | -9%
NC(=O)c1ncn([C@@H]2O[C@H](CO)[C@@H](O)[C@@H]2O)c1O | 6% | . | . | . | .
COc1ccc(C)cc1Nc1n[n+](-c2ccccc2)c(-c2c(OC)ccc3ccccc23)s1 | ? | ? | . | -62% | .
COc1cc(/C=C(\C#N)c2nc3ccccc3s2)cc([N+](=O)[O-])c1O | 24%[11.3 µM] | 6% | i | -19% | -12%
CCN1C(=O)[C@H]2[C@H]3[C@H](O)[C@H](O)C/C(=N/O[C@@H]4O[C@H](COC(C)=O)[C@@H](OC(C)=O)[C@H](OC(C)=O)[C@H]4OC(C)=O)[C@@H]3CC[C@@H]2C1=O | . | . | . | . | -8%[15.3 µM]
COc1c[nH]n(C2CCCCC2)c(=O)c1=O | 0% | -19% | 22µM* | 12% | -10%
Nc1nc(N)c2c(OCc3ccc(C(F)(F)F)cc3)cccc2n1 | . | ? | . | -58% | .
Cc1ccccc1OCCSc1nc2ncnc(N)c2[nH]1 | -3% | 10% | i | -1% | -1%
O=C1c2[nH]nc(-c3ccccc3O)c2C(c2ccc(F)cc2)N1Cc1ccco1 (stereo not drawn) | -1% | ? | ? | -52% | -8%
CC(=O)Nc1ccc(Sc2ccc([N+](=O)[O-])o2)cc1 | ? | ? | ? | 20µM* | .
O=C(CSc1nc2ccccc2c(=O)[nH]1)Nc1ccc([N+](=O)[O-])cc1 | -17% | -14% | i | -62% | .
CCn1c2ccccc2c2cc(/C=C(/C#N)C(N)=S)ccc21 | 3.5µM* | 4µM* | ? | -57% | .
COc1cc(CNC(=O)Nc2nc(C(N)CCc3ccccc3)cs2)cc(OC)c1OC (stereo not drawn) | ? | ? | ? | -88% | .
Cc1cn([C@@H]2C[C@@H](O)[C@H](CO)O2)c(=O)[nH]c1=O | -8% | . | . | . | .
CCOc1ccc(CCN2CN(CC)CNC2=S)cc1OCC | -23% | -20% | i | 8.9µM* | -3%
COc1ccc(-c2cc(C(F)(F)F)nc(S(=O)(=O)CCCC(=O)Nc3ccccc3C(F)(F)F)n2)cc1OC | . | 2.8µM* | . | -3% | -13%
c1ccc(CNc2nc(NCc3ccccc3)c3sccc3n2)cc1 | 0% | ? | ? | -27% | .
COc1ccc(OC)c(S(=O)(=O)Nc2ccc(-c3ccc4nncn4n3)cc2)c1 | -16% | -1% | i | 7.9µM* | .
SMILES | ATXN2 expr inh | TGFb SMAD3 inh | ATXN viability | HepG2 tox | Apoferritin bind
CCC(NC(=S)NC1CCCCC1)c1ccc(C(C)C)cc1 (stereo not drawn) | . | . | . | . | -11%
COC(=O)c1ccc(COC(=O)c2ccc(CS(=O)(=O)c3ccc(C)cc3)cc2)cc1 | 0% | 0% | i | -42% | -7%
O=[N+]([O-])c1cc(C(F)(F)F)cc([N+](=O)[O-])c1NCCNC(=S)Nc1ccc(Cl)c(Cl)c1 | ? | 11µM* | . | 11µM* | -10%
O=C(Nc1ccc(F)cc1F)C1CCCN1S(=O)(=O)c1cccc2nsnc12 (stereo not drawn) | -12% | 16µM* | i | 2% | -1%
Cc1ccc(C)c(NC(=S)NC(NC(=O)Cc2cccc3ccccc23)C(Cl)(Cl)Cl)c1 (stereo not drawn) | 18µM* | 3.5µM* | 16µM* | 2.8µM* | -10%
COc1ccc(N2C(=O)CC(Sc3nc4ccccc4s3)C2=O)cc1OC (stereo not drawn) | . | -3% | 32µM* | -30% | -11%
CCN1C(C)=C(C(=O)OC)C(c2ccccc2)N2C(=O)[C@](O)(C(=O)OC)CC(C#N)=C12 (stereo partly drawn) | . | . | . | . | -10%[15.3 µM]
COc1cccc(C(=O)Nc2nc(-c3ccc(S(=O)(=O)N4CCOCC4)cc3)cs2)c1 | 16µM* | 8% | ? | -2% | 3%
Cc1ccc2[nH]c(-c3ccc(F)cc3F)cc(=O)c2c1 | . | . | . | . | 6%[163 µM]
CCOCCCn1c(=N)c(C(=O)NCc2cccnc2)cc2c(=O)n3cc(C)ccc3nc21 | 5% | 0% | . | 2% | 130%
Cc1nn(-c2nc3ccccc3[nH]2)c(=O)c2ccccc12 | 0.4µM* | -1% | i | 3.2µM* | 8%
CCN(CC)c1cc(C)c2cc(NC(=O)c3cc(OC)cc(OC)c3)ccc2n1 | 18µM* | ? | . | -27% | 258%
O=C(C1CCCCC1)N(Cc1cccnc1)c1nc2c(F)cc(F)cc2s1 | . | 22µM* | . | -36% | -7%
O=C(NC(NC(=S)Nc1cccc(C(=O)O)c1)C(Cl)(Cl)Cl)OCc1ccccc1 (stereo not drawn) | -5% | -20% | i | -19% | -14%
NC(=O)C1CCN(C(=O)Cn2c(-c3cccs3)cc3ccccc32)CC1 | 4% | -16% | i | -5% | -11%
C(=Cc1cccnc1)c1ccncc1 | 12% | -6% | i | 4% | .
Cc1cccc(N2CCN(CCCNC(=O)C3CCCN(c4ncnc5c4nc4n5CCCCC4)C3)CC2C)c1 (stereo not drawn) | 25µM* | ? | 18µM* | -21% | -15%
CN(C)c1ccc(C=c2c3ccccc3n3c2cc(-c2ccc(Cl)cc2)[n+]3C)cc1 | ? | ? | 11µM* | -61% | .
Cc1ccc2[nH]c3c(c2c1)CCCC3NC(=O)CCl (stereo not drawn) | ? | ? | ? | 18µM* | -3%
C=C1[C@@H](O)[C@H](Cc2ccccc2)N(Cc2ccccc2Br)S1(=O)=O | 20µM* | ? | 18µM* | 10µM* | .
O=C(Nc1cccc(OC(F)(F)F)c1)C1Cc2c(-c3ccccc3Oc3ccccc3)ccnc2O1 (stereo not drawn) | -24% | 11µM* | i | -32% | .
